Compounds without any hit were thinned out: in the full panel of roughly 83,000, 20% have a hit.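 Single-concentration screen, 48 h exposure, 96-well plates. Endpoint: percent growth. Below 10 = active.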 Unmarked numbers belong to inactive results. Calls of active or inactive are those of the source.
Key:
Assay in all cases: NCI-60 one-dose screen, 48 h (100 = growth as untreated, 0 = no growth, -100 = all killed)
[1] = test system: SK-MEL-2 melanoma; conditions: 10 µM unless noted
[2] = test system: EKVX NSCLC; conditions: 10 µM unless noted
[3] = test system: SN12C renal; conditions: 10 µM unless noted
[4] = test system: UO-31 renal; conditions: 10 µM unless noted
[5] = test system: TK-10 renal; conditions: 10 µM unless noted
[6] = test system: ACHN renal; conditions: 10 µM unless noted
[7] = test system: CAKI-1 renal; conditions: 10 µM
[8] = test system: A498 renal; conditions: 10 µM unless noted
[9] = test system: CCRF-CEM leukemia; conditions: 10 µM unless noted
[10] = test system: MOLT-4 leukemia; conditions: 10 µM unless noted
[11] = test system: SR leukemia; conditions: 10 µM unless noted
[12] = test system: RPMI-8226 leukemia; conditions: 10 µM unless noted
[13] = test system: OVCAR-8 ovarian; conditions: 10 µM unless noted
[14] = test system: OVCAR-5 ovarian; conditions: 10 µM unless noted
[15] = test system: OVCAR-4 ovarian; conditions: 10 µM unless noted
[16] = test system: SK-OV-3 ovarian; conditions: 10 µM unless noted
[17] = test system: IGROV1 ovarian; conditions: 10 µM unless noted
[18] = test system: OVCAR-3 ovarian; conditions: 10 µM unless noted
[19] = test system: HS 578T breast; conditions: 10 µM unless noted
[20] = test system: NCI/ADR-RES ovarian; conditions: 10 µM unless noted

| Structure (SMILES) | growth [1] [%] | growth [2] | growth [3] | growth [4] | growth [5] [%] | growth [6] | growth [7] [%] | growth [8] | growth [9] | growth [10] | growth [11] | growth [12] | growth [13] | growth [14] [%] | growth [15] | growth [16] | growth [17] | growth [18] | growth [19] | growth [20] |
| --- | --- | --- | --- | --- | --- | --- | --- | --- | --- | --- | --- | --- | --- | --- | --- | --- | --- | --- | --- | --- |
| Cc1nn(-c2ccc(Cl)cc2)c(C)c1N=Nc1ccc2oc(=O)ccc2c1 | 110 | 85.6% | 56.4% | 64.8% | 89.6 | 79.4% | 73.7 | 85.6% | 82% | 89.3% | 67.1% | 72.3% | 56.9% | 104 | 34.4% | 114% | 80.9% | 104% | 75.9% | 69.5% |
| Cc1[nH]nc2ccc(-c3nc4cnc(N5CCN(C)CC5)cn4c3Nc3ccc(F)cc3Br)cc12 | 91.1 | 86.1% | 29.9% | 50.4% | 65 | 48.3% | 21 | 82.3% | 3.21% (active) | 39.4% | 4.63% (active) | -6.49% (active) | 6.47% (active) | 80.3 | 64.6% | 97.4% | 59.7% | 10.5% | 91.5% | 49.4% |
| CNC(=O)c1cc(N2CCc3cc(NC(=O)Nc4ccc(Cl)c(Cl)c4)ccc32)ccn1 | 84.3 | 85.3% | 86.1% | 89.1% | 99.3 | 80.1% | 82.2 | 89.1% | 86.5% | 67.7% | 64.4% | 57.1% | 90% | 96.8 | 86.4% | 88.8% | 94% | 105% | 62% | 93% |
| COc1cc(/C=N/n2cnc3oc(-c4ccccc4)cc3c2=N)cc(CN2CCCC2)c1O | 113 | 97% | -78.8% (active) | 9.45% (active) | 114 | 75.9% | 62.7 | 85.7% | -2.49% (active) | 6.5% (active) | 27.4% | -42.2% (active) | -22.2% (active) | 99 | -49.7% (active) | 93.9% | -62.8% (active) | 104% | 63.6% | 16.6% |
| Oc1ccccc1-c1nnc(SCc2ccc(O)c3ncccc23)n1-c1ccccc1 | 23.1 | -0.459% (active) | 14.5% | -9.38% (active) | 18.9 | 8.88% (active) | 11.3 | -6.54% (active) | 7.6% (active) | 18% | 25.2% | 12.2% | 15.5% | 33 | 16.3% | 8.88% (active) | 6.65% (active) | 18.7% | 21.3% | 6.23% (active) |
| CN1C(=O)N(C)C2C1NN=c1s/c(=C\c3ccccn3)c(=O)n12 (stereo not given) | 103 | 99.4% | 98.8% | 91.3% | 104 | 104% | 100 | 105% | 101% | 107% | 114% | 101% | 101% | 109 | 105% | 110% | 102% | 115% | 104% | 96.7% |
| Oc1ccc(CSc2nnc(-c3ccc(Oc4ccccc4)cc3)n2-c2ccccc2)c2cccnc12 | 37.6 | 14.8% | 19.1% | -5.33% (active) | 23.6 | 6.83% (active) | 13.1 | 35.2% | 10.3% | 18.7% | 45.8% | 7.82% (active) | 16.5% | 42.7 | 17.9% | 14.1% | 11.7% | 19.3% | 18.7% | 6.26% (active) |
| CS(=O)(=O)c1ccc(-c2nn(-c3ccccc3)cc2/C=C/C(=O)c2ccc(Br)cc2)cc1 | 103 | 87.5% | 88.1% | 79.6% | 107 | 94% | 84.6 | 84.1% | 41.8% | 60.6% | 59.6% | 32.8% | 93.6% | 101 | 90.6% | 107% | 95% | 70.3% | 117% | 85.2% |
| O=[N+]([O-])c1ccc(-c2nnc(SCc3ccc(O)c4ncccc34)n2-c2ccccc2)cc1 | 13.8 | 40.5% | 9.69% (active) | 7.34% (active) | 79.3 | 29.3% | 30.1 | 70.8% | 21% | 43.2% | 40.6% | 17.8% | 17.9% | 73.9 | 50.6% | 30.6% | 30.6% | 30.5% | 5.1% (active) | 69% |
| COc1ccc(-c2nnc(SCc3ccc(O)c4ncccc34)o2)cc1 | 48.3 | 57.8% | 46.6% | 8.44% (active) | 56.4 | 23.6% | 32.1 | 69.8% | 15.7% | 28.1% | 45.8% | 9.32% (active) | 35.1% | 88.4 | 24.5% | 51.7% | 43% | 21.6% | -0.148% (active) | 16.9% |
| N#Cc1c(-c2cccs2)cc(-c2cnccn2)nc1SCC(=O)NNC(=S)Nc1ccc(F)cc1 | 123 | 103% | 100% | 79% | 108 | 104% | 99.1 | 118% | 93.6% | 94.9% | 85.1% | 105% | 104% | 109 | 96.3% | 121% | 106% | 122% | 109% | 106% |
| COc1ccc(N2C(=O)c3cc(OC)c(OC)cc3NC2SCc2ccccc2)cc1 (stereo not given) | 99.6 | 91.8% | 102% | 88.4% | 129 | 94.3% | 104 | 107% | 105% | 88% | 83.5% | 114% | 103% | 109 | 102% | 112% | 102% | 125% | 125% | 99.7% |
| Oc1ccc(CSc2nnc(-c3ccncc3)n2-c2ccccc2)c2cccnc12 | 29.7 | 48.2% | 11% | 9.11% (active) | 34.1 | 14.4% | 15.7 | 44% | 13.1% | 20.1% | 35.6% | 13.6% | 18.3% | 45.7 | 17% | 9.36% (active) | 8.84% (active) | 5.81% (active) | 15.4% | 9.52% (active) |
| C#Cc1ccc(NC(=O)c2ccc(/C=C/C(=O)c3nccn3C)cc2)c(F)c1 | 103 | 36% | 16.3% | 41.8% | 89.4 | 37.7% | 37.3 | 78.7% | 7.54% (active) | 16.2% | 8.09% (active) | -5.69% (active) | 21.4% | 40.7 | 42.3% | 65.3% | 23.9% | 12.6% | 51.4% | 10.8% |
| O=C1CC2(CCOCC2)Oc2ncccc21 | 95.9 | 93.5% | 33.1% | 101% | 60.5 | 36.3% | 94.2 | 99.6% | 0.712% (active) | 13.5% | 15% | 5.53% (active) | 90.9% | 52.6 | 102% | 120% | 8.85% (active) | -54.4% (active) | 95.2% | 104% |
